# Screens: PubChem, National Center for Advancing Translational Sciences (NCATS)
# NS1 function inh – blocks influenza NS1 protein function | Potency, µM (titrated, usually from 46.1 µM), for the others: at the highest dose activity, positive = more growth | hit rate 0.4% among 270,000 | AID 2326; calls by dose curve; further: actives are rising curves; nearly all actives have a fitted effect of over 50% in size
#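 S. cerevisiae expressing influenza A NS1, grown in glucose, washed, then diluted 1:100 into pH 6.0 -URA galactose medium with 23 nl compound. Growth recovery read as OD600; NS1-free strain serves as control.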
# HCV inh – inhibitors of hepatitis C virus infection; Huh7.5.1 HCVcc-Cre infection, luciferase reporter, 44 h; Potency, µM (doses to about 41.8 µM), without a hit: at the top dose activity change, negative = inhibition, usual class: inhibitors; hit rate 3.4% among 340,000; further: on the % scale 0 is the no-effect control and ±100 the full control effect
#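 Cells seeded at 1,000/well and cultured 4 h, then compounds added followed by HCVcc-Cre virus (~0.5 moi). After 44 h further culture, luciferase substrate was added, plates held 15 min at room temperature, and luminescence read for 15 sec.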
# SARS PLP yeast – SARS-CoV PLP inhibition in yeast; S. cerevisiae expressing SARS-CoV PLpro, growth rescue; hit rate 0.19% among 330,000; Potency, µM (top dose mostly 32.9 µM), without a hit: at the highest dose activity, positive = growth rescue, most hits filed as activators; calls by dose curve; further: 0% is about no effect; nearly all actives have a fitted effect of over 55% in size
# Pf growth 48h – P. falciparum growth inhibition at 48 hours (one generation). hit rate 5.9% among 310,000. Potency, µM (series often up to 28.7 µM), for inactives: at the highest dose activity change, negative = inhibition, actives largely listed as inhibitors. P. falciparum luciferase growth in erythrocytes, 48 h; further: on the % scale 0 is the no-effect control and ±100 the full control effect
#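 Luciferase-expressing P. falciparum in infected erythrocytes (2% hematocrit, 0.1% parasitemia final) in RPMI 1640/0.5% Albumax were exposed to compound for 48 hours at 37 C, 5% CO2; growth read as luminescence.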
# AMA1 RON2 block – inhibitors of Plasmodium falciparum AMA1-RON2 interaction | AlphaScreen AMA1-biotinylated RON2 peptide binding | Potency, µM (highest dose often 58.2 µM), without a hit: at the highest dose activity change, negative = inhibition, usual class: inhibitors | hit rate 0.2% among 360,000;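 further: 0% = vehicle wells and -100% = peptide control; nearly all actives have a fitted effect of over 45% in size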
#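 AMA1 (3D7) with his tag at 25 nM final met compounds first, then biotinylated RON2 peptide at 25 nM; detection used donor plus acceptor beads, 10 µg/mL apiece, read by AlphaScreen after 30 min at room temperature.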
# Pf growth 96h – inhibits malaria parasite growth, 96 h | P. falciparum luciferase reporter growth, 96 h | Potency, µM (doses to about 28.7 µM), without a hit: top-dose activity change, negative = inhibition, hits mostly inhibitors | hit rate 6.9% among 320,000; further: on the % scale 0 is the no-effect control and ±100 the full control effect
#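 Parasite growth measured via integrated firefly luciferase reporter in P. falciparum. Infected erythrocytes at 2% hematocrit, 0.05% parasitemia final were treated 96 hours at 37 C under 5% CO2, and luminescence was read.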
# * hit, by the source's call; ? = inconclusive; . = no result shown; [ ] = remark or other dose. This is a sample that favours compounds with a hit; in the whole collection about 12% have one here. Unless noted, the call rests on the fitted dose curve; in most records, active means well fitted curve in the direction sought with a large enough effect; inconclusive means small, poorly fitted or top-dose-only effect, or another doubt; inactive means no such curve, though single readings can be large; an effect the other way counts as inactive or inconclusive. Potency means the concentration at half of the fitted maximal effect.
SMILES,NS1 function inh,HCV inh,SARS PLP yeast,Pf growth 48h,AMA1 RON2 block,Pf growth 96h
CC(=O)c1sc(NC(=O)COc2ccc(Br)cc2)nc1C,-5%,-12%,0%,12%,6%,0%
Cc1cc(NC(=O)c2cc(-c3ccncc3)nc3c(C)cccc23)no1,-17%,?,-22%,?,-9%,37%
COc1ncccc1-c1cc2nc(NCCCN(C)C)n(C)c(=O)c2s1,.,.,.,.,-3%,.
CN(c1ccccc1)S(=O)(=O)c1cccc(NC(=O)C2=NN(c3ccccc3)C(=O)CC2)c1,.,16µM*,.,.,-2%,.
Cc1ccc(S(=O)(=O)N2CCCN(C(C)c3nc4ccccc4c(=O)[nH]3)CC2)cc1 (stereo unspecified),.,-11%,4%,?,10%,13µM*
c1ccc2cc(-c3cc(-c4cc(-c5ccc6ccccc6c5)on4)no3)ccc2c1,-3%,.,.,.,.,.
COc1ccc(C(=O)O/N=C(\N)c2ccccc2)c(OC)c1,-101%,?,-56%,-66%,-4%,-72%
Cc1ccc(-c2cc(C(=O)N/N=C/c3cccnc3)c3ccccc3n2)cc1C,.,-12%,.,.,65%,.
CCOc1ccc(-c2cc3cc(OC)c(OC)cc3c(C)n2)cc1,.,?,11%,-14%,-14%,36%
CC(=O)c1ccc(NC(=O)N2CCN(c3cccc(Cl)c3)CC2)cc1,-93%,13µM*,-22%,4.7µM*,-1%,?
COC(=O)c1ccccc1NC(=O)CSc1nncn1C,.,7%,0%,12µM*,-1%,-4%
COc1ccc(CCNC(=O)[C@H](C)N2C(=O)N3CCc4c([nH]c5ccccc45)[C@@]3(C)C2=O)cc1OC,-12%,1µM*,?,?,-11%,-5%
Cc1cccc(NC(=O)c2ccc(NS(=O)(=O)c3c(C)noc3C)cc2)c1,-2%,15%,-2%,1%,-14%,95%
CC1CCN(c2ccc(C=O)o2)CC1,2%,8%,1%,-26%,-11%,0.23µM*
COC(=O)c1sc(SC)c2c1CC(C)(C)C/C2=N/O,4%,-30%,0%,9%,-10%,0%
N#C/C(=C\c1ccc(OCC(N)=O)cc1)S(=O)(=O)c1ccccc1,.,-1%,0%,10%,3%,23%
O=C(Cn1nnc2ccccc2c1=O)NC1CCCc2ccccc21 (stereo unspecified),-5%,-6%,3%,8%,18%,10µM*
CC(=O)Nc1ccc(Nc2nc(C)c([N+](=O)[O-])c(Nc3ccc(NC(C)=O)cc3)n2)cc1,8%,?,-2%,-26%,13%[2.32 µM],2.1µM*
O=C(O)c1ccccc1SC1CC(=O)N(c2cccc3ccccc23)C1=O (stereo unspecified),-129%,6%,-21%,2.1µM*,0%,60%
COc1ccc(/C=C/CN2CCCC(CO)(Cc3cccc(Cl)c3)C2)cc1 (stereo unspecified),5%,-8%,0%,13µM*,-5%,12%
Cn1cc(CNCc2ccccc2OCC(O)CN2CCc3ccccc3C2)cn1 (stereo unspecified),1%,11µM*,1%,?,1%,-10%
COCCNC(=O)c1c(N)n(CCCn2ccnc2)c2nc3ccccc3nc12,5%,-30%,-1%,7.4µM*,6%,?
COCc1cc(S(=O)c2ccc(Cl)cc2)nc(C)n1 (stereo unspecified),-7%,?,-1%,-8%,9%,-3%
COc1ccc(NC(=S)Nc2ccccn2)c(OC)c1,-7%,11µM*,-5%,71%,17%,76%
FC(F)(F)c1ccccc1/C=N/n1c(COc2ccccc2)n[nH]c1=S,3%,1%,-6%,-1%,62%,17%
